In PubChem BioAssay:
Results filed as inconclusive are left out. Activity calls are given as the source filed them.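 How the source made its calls, unless noted: active means normalized viability below 100% at a tested concentration; inactive means the rest.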

How the values were obtained:
[1] = growth inhibition of DIPG glioma cells, dose response, cell-based, SU-DIPG-XVII, MIPE5.0, CellTiter-Glo, qHTS (AID 1347060; cut-off not given, nearly all actives have AC50 up to about 26 µM;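 on AC50: cells exposed to compound for 48 hours before viability readout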); details: SU-DIPG-XVII viability, CellTiter-Glo ATP luminescence
[2] = growth inhibition of DIPG glioma cells, dose response, cell-based, JHH-DIPG-1, MIPE4.0, CellTiter-Glo, qHTS (AID 1347062; cut-off not given, nearly all actives have AC50 up to about 27 µM;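 on AC50: cells exposed to compound for two days before readout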); details: JHH-DIPG-1 viability, CellTiter-Glo ATP luminescence
[3] = growth inhibition of DIPG glioma cells, dose response, cell-based, SU-DIPG-IV, MIPE4.0, CellTiter-Glo, qHTS (AID 1347063; cut-off not given, nearly all actives have AC50 up to about 30 µM;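 further: compound exposure lasted 48 hours before the viability readout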); details: SU-DIPG-IV viability, CellTiter-Glo ATP luminescence
[4] = growth inhibition of DIPG glioma cells, dose response, cell-based, SU-DIPG-XIII, MIPE5.0, CellTiter-Glo, qHTS (AID 1347064; cut-off not given, nearly all actives have AC50 up to about 23 µM;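 on AC50: cells exposed to compound for 48 hours before the viability read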); details: SU-DIPG-XIII viability, CellTiter-Glo ATP luminescence
[5] = viability loss in pontine glioma line – cell-based, SU-DIPG-XXV, MIPE5.0, CellTiter-Glo, qHTS, dose response (AID 1347065; cut-off not given, nearly all actives have AC50 up to about 26 µM;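 further: cells exposed to compound for 48 hours before ATP readout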); details: CellTiter-Glo ATP luminescence
[6] = SU-DIPG-VI glioma cell viability, MIPE4.0 library, CellTiter-Glo luminescence, qHTS (AID 1347066; cut-off not given, nearly all actives have AC50 up to about 30 µM;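 further: cells exposed to compound for 48 hours before readout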); details: CellTiter-Glo ATP luminescence
[7] = JHH-DIPG-1 glioma cell viability, MIPE5.0 library, CellTiter-Glo luminescence, qHTS (AID 1347067; cut-off not given, nearly all actives have AC50 up to about 26 µM;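 further: cells exposed to compound for 48 hours before readout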); details: JHH-DIPG-1 glioma viability, CellTiter-Glo ATP luminescence
[8] = SU-DIPG-XXV glioma cell viability, MIPE5.0 library, qHTS (AID 1347068; cut-off not given, nearly all actives have IC50 up to about 30 µM;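 on IC50: cells exposed to compound for 48 hours before viability readout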)
[9] = modifiers of HSF1 nuclear foci, imaging, Selleck Cancer Library (AID 1347162; in the data active means plate-normalised HSF1 focus index below about 0.46); details: human cells, at 10 µM; SSMD: measured here: HSF1 foci SSMD mean; cell count: measured here: cell number; plate-normalised HSF1 focus index: stronger effect = lower value
[10] = ovarian cancer cell viability with rucaparib, profiling panel, oncology-focused library, rucaparib conditional (AID 1508598); details: patient-derived ovarian cancer cells, CellTiter-Glo viability, 144 h, stronger effect = lower value
[11] = sensitizers of A549 cells to miR-34 induction, primary screen, imaging, A549 dox-inducible miR-34, nuclei and caspase counts (AID 1347080;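 active means compounds whose cell count with miR-34 switched on is under 0.7 times the count with it off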); details: A549 miR-34 inducible, Hoechst nuclei count, 48 h
[12] = survival rescue of mitochondrial mutant cells in low glucose, primary screen, MELAS cybrids, Rieske KO mouse fibroblasts, CellTiter-Glo (AID 1508586;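 active means mean z-score across replicates of 1.96 or higher in either the MELAS or the Rieske mutant cell line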;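 further: z relative to plate mean and SD of compound and empty wells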)
[13] = at 0.000305 µM, OCI-C5x cells, with rucaparib 10 µM, 100% = cells with rucaparib alone
[14] = at 0.000305 µM, OCI-C5x cells, without rucaparib
[15] = at 0.000305 µM, OCI-P5x cells, with rucaparib 20 µM, 100% = cells with rucaparib alone
[16] = at 0.000305 µM, OCI-P5x cells, without rucaparib
[17] = at 0.00122 µM, OCI-C5x cells, with rucaparib 10 µM, 100% = cells with rucaparib alone
[18] = at 0.00122 µM, OCI-C5x cells, without rucaparib
[19] = at 0.00122 µM, OCI-P5x cells, with rucaparib 20 µM, 100% = cells with rucaparib alone
[20] = at 0.00122 µM, OCI-P5x cells, without rucaparib
[21] = at 0.00488 µM, OCI-C5x cells, with rucaparib 10 µM, 100% = cells with rucaparib alone
[22] = at 0.00488 µM, OCI-C5x cells, without rucaparib
[23] = at 0.00488 µM, OCI-P5x cells, with rucaparib 20 µM, 100% = cells with rucaparib alone
[24] = at 0.00488 µM, OCI-P5x cells, without rucaparib
[25] = at 0.0195 µM, OCI-C5x cells, with rucaparib 10 µM, 100% = cells with rucaparib alone
[26] = at 0.0195 µM, OCI-C5x cells, without rucaparib
[27] = at 0.0195 µM, OCI-P5x cells, with rucaparib 20 µM, 100% = cells with rucaparib alone
[28] = at 0.0195 µM, OCI-P5x cells, without rucaparib
[29] = at 0.0781 µM, OCI-C5x cells, with rucaparib 10 µM, 100% = cells with rucaparib alone
[30] = at 0.0781 µM, OCI-C5x cells, without rucaparib
[31] = at 0.0781 µM, OCI-P5x cells, with rucaparib 20 µM, 100% = cells with rucaparib alone
[32] = at 0.0781 µM, OCI-P5x cells, without rucaparib
[33] = at 0.313 µM, OCI-C5x cells, with rucaparib 10 µM, 100% = cells with rucaparib alone
[34] = at 0.313 µM, OCI-C5x cells, without rucaparib
[35] = at 0.313 µM, OCI-P5x cells, with rucaparib 20 µM, 100% = cells with rucaparib alone
[36] = at 0.313 µM, OCI-P5x cells, without rucaparib
[37] = at 1.25 µM, OCI-C5x cells, with rucaparib 10 µM, 100% = cells with rucaparib alone
[38] = at 1.25 µM, OCI-C5x cells, without rucaparib
[39] = at 1.25 µM, OCI-P5x cells, with rucaparib 20 µM, 100% = cells with rucaparib alone
[40] = at 1.25 µM, OCI-P5x cells, without rucaparib
[41] = at 5 µM, OCI-C5x cells, with rucaparib 10 µM, 100% = cells with rucaparib alone
[42] = at 5 µM, OCI-C5x cells, without rucaparib
[43] = at 5 µM, OCI-P5x cells, with rucaparib 20 µM, 100% = cells with rucaparib alone
[44] = at 5 µM, OCI-P5x cells, without rucaparib

C[C@@H](Oc1cc(-c2cnn(C3CCNCC3)c2)cnc1N)c1c(Cl)ccc(F)c1Cl
5640: cell count [9]
-10.4: SSMD [9]
inactive: plate-normalised HSF1 focus index [9] 0.639 | viability [10, 13] 129% | viability [10, 14] 131% | viability [10, 15] 112% | viability [10, 16] 105% | viability [10, 17] 124% | viability [10, 18] 125% | viability [10, 19] 103% | viability [10, 20] 107% | viability [10, 21] 136% | viability [10, 22] 133% | viability [10, 23] 106% | viability [10, 24] 104% | viability [10, 25] 123% | viability [10, 26] 121% | viability [10, 29] 125% | viability [10, 30] 121% | viability [10, 31] 103% | viability [10, 33] 118% | viability [10, 34] 124% | viability [10, 35] 101% | viability [10, 37] 117% | viability [10, 38] 116%
active: AC50 [1] 4.68 µM | AC50 [2] 16.6 µM | AC50 [3] 14.8 µM | AC50 [4] 2.63 µM | AC50 [5] 1.66 µM | AC50 [6] 20.9 µM | AC50 [7] 8.33 µM | IC50 [8] 4.68 µM | viability [10, 27] 98.3% | viability [10, 28] 96.4% | viability [10, 32] 98.8% | viability [10, 36] 94.2% | viability [10, 39] 72.6% | viability [10, 40] 79.6% | viability [10, 41] 10.7% | viability [10, 42] 91.2% | viability [10, 43] 6.65% | viability [10, 44] 13.1%

Cc1c(CCOc2ccc(C(=O)O)cc2)c2cc(Cl)ccc2n1C(c1ccccc1)c1ccccc1
6680: cell count [9]
inactive: outcome [1] | outcome [2] | outcome [3] | outcome [4] | outcome [5] | outcome [6] | outcome [7] | outcome [8] | plate-normalised HSF1 focus index [9] 1.14
2.36: SSMD [9]

NC1(c2ccc(-c3nc4ccn5c(=O)[nH]nc5c4cc3-c3ccccc3)cc2)CCC1
inactive: fold change ([11]; stronger effect = lower value, cell number ratio, induced over uninduced) 0.999 | plate-normalised HSF1 focus index [9] 1.19 | z-score ([12]; MELAS cybrid survival, CellTiter-Glo 48 h, stronger effect = higher value) -0.154 | viability [10, 13] 119% | viability [10, 14] 118% | viability [10, 15] 117% | viability [10, 16] 108% | viability [10, 17] 119% | viability [10, 18] 126% | viability [10, 19] 102% | viability [10, 20] 112% | viability [10, 21] 111% | viability [10, 22] 129% | viability [10, 23] 103% | viability [10, 24] 106% | viability [10, 25] 110% | viability [10, 26] 119% | viability [10, 27] 100% | viability [10, 28] 104% | viability [10, 29] 119% | viability [10, 30] 133% | viability [10, 33] 131% | viability [10, 34] 141% | viability [10, 36] 110% | viability [10, 37] 107% | viability [10, 38] 150% | viability [10, 40] 103% | viability [10, 41] 134% | viability [10, 42] 144% | viability [10, 43] 104% | viability [10, 44] 106%
-0.0056: z-score ([12]; Rieske KO mouse fibroblast survival, CellTiter-Glo 72 h)
6650: cell count [9]
active: AC50 [1] 16.6 µM | AC50 [2] 23.5 µM | AC50 [3] 14.8 µM | AC50 [4] 6.61 µM | AC50 [5] 1.86 µM | AC50 [7] 6.61 µM | IC50 [8] 18.6 µM | viability [10, 31] 98.1% | viability [10, 32] 98.2% | viability [10, 35] 90.4% | viability [10, 39] 88.6%
3.02: SSMD [9]
4130: cell count ([11]; measured here: total cells with miR-34 induction, stronger effect = lower value)
1.72: fold change ([11]; measured here: relative caspase fold change +Dox/-Dox)
4140: cell count ([11]; measured here: total cells without miR-34 induction)

CC[C@@H]1C(=O)N(C)c2cnc(Nc3ccc(C(=O)NC4CCC(N5CCN(CC6CC6)CC5)CC4)cc3OC)nc2N1C(C)C (some centres not stated)
7310: cell count [9]
active: AC50 [1] 0.0742 µM | AC50 [2] 6.62 µM | AC50 [3] 2.35 µM | AC50 [4] 5.9 µM | AC50 [5] 0.0525 µM | AC50 [6] 20.9 µM | AC50 [7] 4.17 µM | IC50 [8] 6.61 µM | viability [10, 15] 97.4% | viability [10, 20] 95.9% | viability [10, 21] 89.2% | viability [10, 22] 87.7% | viability [10, 23] 84.5% | viability [10, 24] 26.8% | viability [10, 25] 51.8% | viability [10, 26] 43.7% | viability [10, 27] 64.2% | viability [10, 28] 18.3% | viability [10, 29] 49.3% | viability [10, 30] 32.9% | viability [10, 31] 67.2%
inactive: plate-normalised HSF1 focus index [9] 1.16 | viability [10, 13] 101% | viability [10, 14] 104% | viability [10, 16] 102% | viability [10, 17] 107% | viability [10, 18] 102% | viability [10, 19] 100%
4.31: SSMD [9]
